The values below come from PubChem BioAssay (EPA / NIEHS).

By AC50 is commonly meant the midpoint of the concentration-response curve, whichever way the signal moves.

Inconclusive results are not listed. Where a structure was tested more than once in an assay, its records may differ in their call. The source made the active and inactive calls. Rule for the calls: active = hit-call score of the fitted dose curve at least 0.9, where 1 is the maximum; inconclusive = response in the unintended direction; inactive = score below 0.9. Peptide text beside a SMILES is read from it.

Sequence of Peroxisome proliferator-activated receptor gamma (Homo sapiens) (P37231 whole entry, looked up): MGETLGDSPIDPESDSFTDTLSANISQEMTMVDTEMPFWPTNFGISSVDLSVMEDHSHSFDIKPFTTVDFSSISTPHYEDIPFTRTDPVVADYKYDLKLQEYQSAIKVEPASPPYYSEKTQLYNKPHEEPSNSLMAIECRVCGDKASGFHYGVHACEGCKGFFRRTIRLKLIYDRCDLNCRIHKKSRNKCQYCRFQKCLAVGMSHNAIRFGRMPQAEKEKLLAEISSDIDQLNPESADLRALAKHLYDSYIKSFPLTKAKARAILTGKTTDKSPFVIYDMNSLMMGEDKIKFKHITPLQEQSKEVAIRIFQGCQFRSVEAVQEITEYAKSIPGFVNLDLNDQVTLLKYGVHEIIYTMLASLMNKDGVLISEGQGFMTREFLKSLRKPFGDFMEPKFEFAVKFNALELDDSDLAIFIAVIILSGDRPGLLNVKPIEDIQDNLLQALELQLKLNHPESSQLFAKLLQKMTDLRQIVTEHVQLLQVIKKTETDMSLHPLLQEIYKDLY

This assay deals with Peroxisome proliferator-activated receptor gamma (Homo sapiens) (UniProt P37231). Nature of the assay: NVS_NR_hPPARg: NovaScreen (NVS) Nuclear Receptor Binding Assay for human Peroxisome Proliferator-activated Receptor gamma (PPARg) (AID 2283370). The protocol:
NVS_NR_hPPARg is a biochemical, single-readout assay that uses extracted gene-proteins in a cell-free assay. Measurements were taken 2 hours after chemical dosing in a 384-well plate.NVS_NR_hPPARg is one of one assay component(s) measured or calculated from the NVS_NR_hPPARg assay. It is designed to make measurements of fluorescent polarization, a form of binding reporter, as detected with fluorescence polarization signals by Fluorescence Polarization technology.Data from the assay component NVS_NR_hPPARg was analyzed into 1 assay endpoint. This assay endpoint, NVS_NR_hPPARg, was analyzed in the positive analysis fitting direction relative to DMSO as the negative control and baseline of activity. Using a type of binding reporter, loss-of-signal activity can be used to understand changes in the binding as they relate to the gene PPARG. Furthermore, this assay endpoint can be referred to as a primary readout, because the performed assay has only produced 1 assay endpoint. To generalize the intended target to other relatable targets, this assay endpoint is annotated to the nuclear receptor intended target family, where the subfamily is non-steroidal.
Binding assays used specific radioligands (tritiated, iodinated) with non-radioactive competitive displacement ligands in agonist or antagonist protocols (as indicated) and various reference compounds and inhibitors to titrate specific binding to receptors and transporters. Most enzyme assays (CYPs, kinases, phosphatases, proteases, HDACs) used recombinant protein and specific substrates (fluorescence mostly, some colorimetric and radioactive) and inhibitors, followed by a biochemical separation of substrate and product. All assays for the biochemical HTS were initially run in duplicate at a single concentration (10 uM for CYP450 assays and 25 uM for all others). […] Each assay was run with positive and negative controls, and concurrent controls on every plate. The follow-up (secondary) screen tested active chemical-pairs in concentration series, as well as a few additional assays not tested in the primary screen, some selected negative inactives, and several cases re-run in the concentration series for confirmatory purposes.
As for `CC(C)c1cc(C(C)C)cc(C(C)C)c1`, the compound was classed as inactive.
For the compound `O=C(O)/C=C/c1ccccc1`, the call was inactive.
With `C[Si]1(C)O[Si](C)(C)O[Si](C)(C)O[Si](C)(C)O[Si](C)(C)O1`, the compound was classed as inactive.
Take `CCCCCCCOC(=O)c1ccc(O)cc1`: the AC50 was 12.3 µM (active).
For the compound `O=c1c(O)c(-c2ccc(O)cc2O)oc2cc(O)cc(O)c12`, the call was inactive.
On to `Oc1ccccc1Cc1ccccc1O`, for which the compound was classed as inactive.
On to `O=C(OCc1ccccc1)c1ccc(O)cc1`, for which the result was inactive and the AC50 was 10.4 µM (active).
Consider `CC12CCC(CC1)C(C)(C)O2`, for which the AC50 was 19.1 µM (active).
`CCOC(=O)c1ccc(C)cc1`: the compound was classed as inactive.
For the compound `c1ccc(Nc2cccc3ccccc23)cc1`, the call was inactive.
With `C/C=C/C=C/CCCCCCCO`, the compound was called inactive.
Still for that read-out and setting: with `CCCCCCCCCCCCc1ccc(O)cc1` the entry was “inactive”.
On to `Oc1ccc(-c2ccccc2)c(Cl)c1`, for which the call was inactive.
For the compound `CCCCCCCCCCCC(=O)N(C)CC(=O)O`, the outcome was inactive.
Take `O=S(=O)(O)c1ccc(N=Nc2c(O)ccc3ccccc23)cc1`: the AC50 was 20.7 µM (active).
As to `CCCCCCOC(=O)CCCCC(=O)OCCCCCC`, the call was inactive.
As to `CCCCCCC=O`, the result was inactive.
Regarding `C=CCOC(=O)c1ccc(C(=O)OCC=C)c(C(=O)OCC=C)c1`, the call was inactive.
In the case of `COC(=O)[C@H](Cc1ccccc1)NC(=O)[C@@H](N)CC(=O)O` (H-Asp-Phe-OMe), the compound was classed as inactive.
Consider `CCc1cccc(C)c1N`, for which the result was inactive.
Regarding `Cc1ccc([N+](=O)[O-])cc1N`, the compound was called inactive.
Consider `C=C1C[C@H]2[C@@H]3C=C(C)C4=CC(=O)CC[C@]4(C)[C@H]3CC[C@]2(C)[C@@]1(OC(C)=O)C(C)=O`, for which the result was inactive.
Turning to `CCCCC/C=C\C/C=C\CCCCCCCC(=O)O`, the AC50 is 6.85 µM (active).
Turning to `CC1=NN(c2ccc(S(=O)(=O)O)cc2)C(=O)C1N=Nc1ccccc1` (configuration not stated), the call was inactive.
On to `CC(C)COC(=O)CC(C(=O)OCC(C)C)S(=O)(=O)O` (configuration not stated), for which the result was inactive.
Still for that read-out and setting: the result for `CC(C)c1ccc(O)c(C(C)C)c1` reads “inactive”; that for `CC(C)(C)NC(=O)[C@H]1CC[C@H]2[C@@H]3CC[C@H]4NC(=O)C=C[C@]4(C)[C@H]3CC[C@]12C`, “inactive”.
Regarding `CC(C)(C)N`, the compound was classed as inactive.
On the same count and under the same terms, the result for `Nc1ccc(C(=O)O)cc1` reads “inactive”.
For `CCN1CN(CC)CN(CC)C1`, the compound was called inactive.
On to `CCCCCC[C@@H](O)C/C=C\CCCCCCCC(=O)OCC(O)CO` (some centres not stated), for which the result was inactive.
